Laboratory results taken from PubChem BioAssay (NCI).
Where “and” joins values, the source holds several entries; their conditions need not be identical. Identical values can stand only once. Compounds without any hit were thinned out: in the full panel of roughly 83,000, 20% have a hit.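 Negative percent growth values reflect cell death: -40 means 40% of the cells present at the start died, and -100 means all died.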 Calls of active or inactive are those of the source. Rule for the calls: active = growth percent below 10; inactive = the rest.

How the values were obtained:
Assay in all cases: NCI-60 one-dose screen, 48 h (100 = growth as untreated, 0 = no growth, -100 = all killed)
Conditions in all cases: 10 µM unless noted
NCI-H23 lung = test system: NCI-H23 lung
HOP-62 NSCLC = test system: HOP-62 NSCLC
NCI-H460 lung = test system: NCI-H460 lung
HOP-92 NSCLC = test system: HOP-92 NSCLC
NCI-H522 lung = test system: NCI-H522 lung
A549/ATCC NSCLC = test system: A549/ATCC NSCLC
786-0 renal = test system: 786-0 renal
COLO 205 colon = test system: COLO 205 colon
DU-145 prostate = test system: DU-145 prostate
K-562 leukemia = test system: K-562 leukemia
MALME-3M melanoma = test system: MALME-3M melanoma
MDA-MB-231 breast = test system: MDA-MB-231 breast
RXF 393 renal = test system: RXF 393 renal
SF-268 CNS = test system: SF-268 CNS
SF-295 CNS = test system: SF-295 CNS
SF-539 CNS = test system: SF-539 CNS
UACC-257 melanoma = test system: UACC-257 melanoma
NCI-H322M lung = test system: NCI-H322M lung
M14 melanoma = test system: M14 melanoma
NCI-H226 lung = test system: NCI-H226 lung

Measured: growth

CC12CCC3C4CCC(=O)C=C4CCC3C1CC1CC(=O)OC12 (centres undefined)
inactive: NCI-H23 lung 96.2% | HOP-62 NSCLC 88% | NCI-H460 lung 104% | HOP-92 NSCLC 92.7% | NCI-H522 lung 79% | A549/ATCC NSCLC 84.5% | 786-0 renal 107% | COLO 205 colon 105% | DU-145 prostate 112% | K-562 leukemia 95.5% | MALME-3M melanoma 103% | MDA-MB-231 breast 97.6% | RXF 393 renal 110% | SF-268 CNS 98% | SF-295 CNS 103% | SF-539 CNS 101% | UACC-257 melanoma 80.7%

Clc1ccc(COC(Cn2ccnc2)c2ccc(Cl)cc2Cl)c(Cl)c1 (centres undefined)
inactive: NCI-H23 lung 40.6% and 25.2% | NCI-H322M lung 94.1% and 85.6% | HOP-62 NSCLC 71.3% and 84.9% | NCI-H460 lung 56.8% and 55.9% | A549/ATCC NSCLC 37.3% and 12.5% | 786-0 renal 48.9% and 49.6% | COLO 205 colon 57.2% and 57.9% | DU-145 prostate 76.8% and 69.8% | K-562 leukemia 25.5% and 13.7% | MALME-3M melanoma 56.1% and 75.3% | MDA-MB-231 breast 49.5% and 66.9% | RXF 393 renal 72.1% and 10.9% | SF-268 CNS 70.2% and 77.8% | SF-295 CNS 30.4% and 51.3% | SF-539 CNS 80.4% and 70.1% | UACC-257 melanoma 61.2% and 48% | M14 melanoma 29.2%
-1.54% (active) and 14.5% (inactive): HOP-92 NSCLC

Nc1ccc(S(=O)(=O)F)cc1
inactive: NCI-H23 lung 108% | HOP-62 NSCLC 109% | NCI-H460 lung 111% | HOP-92 NSCLC 110% | NCI-H522 lung 96.1% | A549/ATCC NSCLC 102% | 786-0 renal 94.7% | COLO 205 colon 112% | DU-145 prostate 107% | K-562 leukemia 91.8% | MALME-3M melanoma 95.2% | MDA-MB-231 breast 117% | RXF 393 renal 100% | SF-268 CNS 99.8% | SF-295 CNS 102% | SF-539 CNS 103% | UACC-257 melanoma 110% | M14 melanoma 107%

O=C(O)c1cc([N+](=O)[O-])cc([N+](=O)[O-])c1
inactive: NCI-H226 lung 97% | HOP-62 NSCLC 85.6% | NCI-H460 lung 106% | HOP-92 NSCLC 88.2% | NCI-H522 lung 67.9% | A549/ATCC NSCLC 79.6% | 786-0 renal 97.9% | COLO 205 colon 118% | DU-145 prostate 109% | K-562 leukemia 116% | MALME-3M melanoma 109% | MDA-MB-231 breast 120% | SF-268 CNS 97% | SF-295 CNS 101% | SF-539 CNS 104% | UACC-257 melanoma 61.8%

Oc1cc(Cl)ccc1Oc1ccc(Cl)cc1Cl
active: NCI-H460 lung 3.2% | HOP-92 NSCLC -11.4% | NCI-H522 lung -4.34% | MALME-3M melanoma 5.91% | MDA-MB-231 breast 8.82% | RXF 393 renal -9.98% | SF-295 CNS 7.37%
inactive: NCI-H226 lung 99.7% | NCI-H322M lung 97.6% | HOP-62 NSCLC 20.5% | A549/ATCC NSCLC 37.5% | 786-0 renal 86.4% | COLO 205 colon 105% | DU-145 prostate 14.5% | K-562 leukemia 11% | SF-268 CNS 21.5% | SF-539 CNS 14.7% | UACC-257 melanoma 21.4% | M14 melanoma 22.1%

C=CC1CN2CCC1CC2C(O)c1ccnc2ccccc12 (centres undefined)
inactive: NCI-H226 lung 112% | NCI-H322M lung 145% | HOP-62 NSCLC 121% | NCI-H460 lung 118% | NCI-H522 lung 24.2% | 786-0 renal 108% | COLO 205 colon 104% | DU-145 prostate 111% | K-562 leukemia 231% | MALME-3M melanoma 140% | MDA-MB-231 breast 125% | SF-268 CNS 120% | SF-295 CNS 121% | SF-539 CNS 121% | UACC-257 melanoma 158% | M14 melanoma 133%

CNC(=O)CCl
inactive: NCI-H226 lung 90.9% | NCI-H322M lung 102% | HOP-62 NSCLC 98.5% | NCI-H460 lung 107% | HOP-92 NSCLC 93.7% | NCI-H522 lung 106% | A549/ATCC NSCLC 96.3% | COLO 205 colon 108% | DU-145 prostate 114% | K-562 leukemia 121% | MALME-3M melanoma 92.5% | RXF 393 renal 110% | SF-268 CNS 104% | SF-295 CNS 105% | SF-539 CNS 102% | UACC-257 melanoma 92.5% | M14 melanoma 105%

CC1=C(C)C(=O)O[C@@H]([C@](C)(O)[C@]2(O)CC[C@@]3(O)[C@@H]4C[C@H]5O[C@]56CC=CC(=O)[C@]6(C)[C@H]4CC[C@]23C)C1
active: NCI-H226 lung -45.2% | NCI-H322M lung -15.5% | HOP-62 NSCLC 2.69% | NCI-H460 lung 5.64% | NCI-H522 lung -59.5% | A549/ATCC NSCLC 7.89% | 786-0 renal -30.7% | COLO 205 colon -83.1% | DU-145 prostate 7.11% | K-562 leukemia 3.63% | MALME-3M melanoma -4.58% | SF-268 CNS -22.6% | SF-295 CNS 4.3% | SF-539 CNS -10.1% | UACC-257 melanoma 6.11%
inactive: HOP-92 NSCLC 15.7% | MDA-MB-231 breast 30.3% | M14 melanoma 11.3%
